Screens from PubChem.
HPGD block = qHTS Assay for Inhibitors of HPGD (15-Hydroxyprostaglandin Dehydrogenase); Potency, µM, without a hit: top-dose activity change, negative = inhibition, most hits filed as inhibitors; 150,000 tested, 4.3% active; purified HPGD, NADH fluorescence kinetic, PGE2 substrate; 15-hydroxyprostaglandin dehydrogenase [NAD(+)] (Homo sapiens), P15428; active = well fitted inhibition curve with a large enough effect, not every such curve was filed as active; inconclusive = small, poorly fitted or top-dose-only effect, or another doubt; inactive = no such curve, though single readings can be large or run the other way
Target sequence (P15428 whole entry, looked up): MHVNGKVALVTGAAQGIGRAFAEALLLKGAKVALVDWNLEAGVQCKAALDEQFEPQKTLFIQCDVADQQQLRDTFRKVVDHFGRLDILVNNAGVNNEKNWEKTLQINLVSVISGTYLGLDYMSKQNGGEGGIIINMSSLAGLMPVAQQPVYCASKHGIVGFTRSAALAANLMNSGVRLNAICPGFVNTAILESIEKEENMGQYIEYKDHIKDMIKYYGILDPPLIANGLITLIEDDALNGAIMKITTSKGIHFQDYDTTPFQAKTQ
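NADH formation kinetics: reaction with 30 uM PGE2 and 1 mM NAD+ (final), 20 nM enzyme, Tris-HCl pH 8 with Tween 20, after 15 min compound preincubation at room temperature. Fluorescence change, last versus first of five reads.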
p53ts 32C tox = qHTS Screen for Compounds that Selectively Target Cancer Cells with p53 Mutations: Cytotoxicity of p53ts Cells at the Permissive Temperature; H1299-p53A138V at 32C, ATP luminescence viability, 24 h; Potency, µM (highest dose often 46.1 µM), for the others: at the top dose activity change, negative = cytotoxicity, actives largely listed as cytotoxic; 130,000 tested, 0.93% active; AID 924, 2007;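 note: 0% = DMSO and -100% = full killing by reference compound; nearly all actives have a fitted effect of over 55% in size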
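Cells: H1299 p53ts (A138V), 600/well, pre-incubated 16–30 h at 37C. Cpd up to 46 uM, 24 h, 32C. Readout: ATPlite luminescence, 20 min RT. Normalization: DMSO vs tamoxifen 100 uM. AC50 by Hill equation.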
p53ts 39C kill = qHTS Screen for Compounds that Selectively Target Cancer Cells with p53 Mutations: Cytotoxicity of p53ts Cells at the Nonpermissive Temperature. H1299-p53A138V viability at 39C, ATP luminescence, 24 h. Potency, µM (highest dose often 46.1 µM), without a hit: top-dose activity change, negative = cell killing, actives largely listed as cytotoxic. 130,000 tested, 1.5% active; note: nearly all actives have a fitted effect of over 55% in size
ALOX12 inhib = qHTS Assay for Inhibitors of 12-hLO (12-human lipoxygenase); purified 12-hLO, xylenol orange hydroperoxide absorbance; Polyunsaturated fatty acid lipoxygenase ALOX12 (Homo sapiens), P18054; 150,000 tested, 0.12% active; Potency, µM (highest dose often 57.1 µM), inactives show at the highest dose activity change, negative = inhibition, most hits filed as inhibitors; note: nearly all actives have a fitted effect of over 55% in size
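Xylenol orange chromogenic assay: hydroperoxide from 12hLO oxidises Fe(II), giving red-shifted Fe(III)-XO absorbance. Conditions: 150 nM enzyme, 40 uM arachidonic acid, 25 mM Hepes pH 7.0, 0.01% Triton X-100, 30 min, room temperature.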
Active calls of the source: *; ? = inconclusive; · = no result given; ! = not active in a repeat; [ ] = remark or other dose. Rows were chosen to be rich in hits. Some 4.4% of all compounds tested hit in one or more screens of this group. Unless noted, calls come from the whole dose curve; as a rule, active = well fitted curve in the direction sought with a large enough effect; inconclusive = small, poorly fitted or top-dose-only effect, or another doubt; inactive = no such curve, though single readings can be large; an effect the other way counts as inactive or inconclusive. Unless noted, % is set by controls: 0 for no effect and ±100 for the full control effect; potency is the fitted concentration of half-maximal effect.

SMILES	HPGD block	p53ts 32C tox	p53ts 39C kill	ALOX12 inhib
CCOc1ccc(CN2C(=O)C(=O)c3cccc(C)c32)cc1OC	·	-2%	13µM*	·
O=c1[nH]nc(Cc2ccccc2)c2ccccc12	-16%	·	·	-1%
O=C(CCC(=O)Nc1ccccc1)N/N=C/c1ccncc1	22µM*	·	·	-9%
OCCN1CCN(Cc2cc(Br)cc(Br)c2O)CC1	-4%	-12%	5%	2%
CCOC(=O)c1cnc(SC)nc1Nc1cccc(F)c1	-9%	3%	-1%	-10%
Cc1cc(C)nc(SCC(=O)N2CCCCC2)n1	7.9µM*	-2%	-5%	-2%
COc1ccc(CNC(=O)CSc2nnc(C)c3c(C)n(-c4ccccc4)nc23)c(OC)c1	·	14%	13µM*	·
CCN(CC)CCNC(=O)c1ccc(Cc2nc3ccccc3[nH]2)cc1	0%	-7%	-3%	3%
Cc1c(C(=O)O)cnc2cc(-c3ccc(Cl)cc3)nn12	?	10µM*	?	0%
O=C(Nc1ccc(C(=O)N2CCOCC2)cc1)c1cccs1	14µM*	-11%	2%	-2%
Cc1ccc(Cn2nnc3c(=O)[nH]c(C(=O)NCc4ccco4)nc32)cc1	-25%	-10%	-13%	-7%
Cn1nnnc1SCCNCc1ccccc1OCc1ccc(Cl)cc1Cl	·	-10%	?	·
COc1ccc(N2CCN(C(=O)c3nn(C)c4c3CSc3ccccc3-4)CC2)cc1	·	-5%	-10%	·
O=C(O)C/C(=C\c1ccccc1)C(=O)O	-14%	1%[9.22 µM]	8%[9.22 µM]	-3%[11.4 µM]
CN(C)c1ccc(/C=C/c2noc(-c3ccccc3O)n2)cc1	·	-21%	-3%	·
N#C/C(=N\O)c1nc2ccccc2[nH]1	-12%	·	·	-5%
Cc1ccc(C2C(C#N)=C(N)SC(N)=C2C#N)o1	?	7%	-2%	-25%
CCOc1ccccc1CNC(=O)c1cc2oc3ccccc3c2n1C	?	·	·	3%
O=C(CCSc1ccccc1)NC1CCCC1	14µM*	-8%	4%	11%
O=C(Nc1ccc(N2CCCCC2)c(Cl)c1)c1ncn[nH]1	13µM*	?	?	-6%
CCOC(=O)c1c(S(=O)(=O)N2CCC(C(=O)NCc3ccc(F)cc3)CC2)c(C)n(C)c1C	·	-2%	15%	·
CC(C)CCn1c(=O)c2cccnc2n(CC(=O)Nc2ccc(F)cc2)c1=O	·	-2%	?	·
Cc1cc(N2CCN(C3CCCC3)CC2)n2nc(C)c(-c3ccccc3)c2n1	·	7%	15%	·
O=C(Cc1cccs1)N1CCC(c2nc3c(nnn3Cc3ccc(F)cc3)c(=O)[nH]2)CC1	14µM*	-3%	-22%	-12%
COC(=O)CSc1ccc2nnc(-c3ccc(OC)c(OC)c3)n2n1	?	-11%	-12%	3%
SMILES	HPGD block	p53ts 32C tox	p53ts 39C kill	ALOX12 inhib
O=C(CSc1nc2c(c(=O)[nH]1)CCCC2)Nc1ccc(Br)cc1	·	6%	-19%	·
O=C(NCC12CC3CC(CC(C3)C1)C2)c1cc2n(n1)C(C(F)(F)F)CC(c1ccco1)N2 (stereo unspecified)	-21%	-30%	20µM*	-7%
CN(C)S(=O)(=O)c1cccc(C(=O)Nc2ccccc2[N+](=O)[O-])c1	40µM*	·	·	-3%
CC(C)c1ccc(C2c3c(-c4ccccc4O)n[nH]c3C(=O)N2CCc2ccccc2)cc1 (stereo unspecified)	·	-11%	25µM*	·
O=C(O)[C@H]1CN(C/C=C/P(=O)(O)O)CCN1	-5%	0%	0%	-3%
CC(C)OCCCNC(=O)CN1C(=O)c2cccnc2Sc2ccccc21	·	-3%	-27%	·
CC(C)(C)CC(C)(C)c1ccc(O)c(Cc2ccc(Cl)cc2Cl)c1	-21%	?	25µM*	-4%
Cc1ccc2scc(N3CCN(c4cccc(C(F)(F)F)c4)CC3)c(=O)c2c1	·	-4%	?	·
CCC(C)NC(=O)COC(=O)c1csc2c1CCCC2 (stereo unspecified)	25µM*	·	·	1%
O=C(c1ccco1)N1CCC2(CCN(Cc3nccs3)CC2)CC1	-3%	0%	6%	3%
Cc1cnc(NC(=O)CSc2nc3ccccc3c(=O)[nH]2)s1	16µM*	8%	-2%	4%
COc1ccc(S(=O)(=O)/N=C2/NC(=O)/C(=C\c3ccco3)S2)cc1	28µM*	·	·	?
Brc1nnc2n1-c1ccccc1Sc1ccccc1-2	?	-4%	22%	-4%
COc1ccc(-c2cn3nc(SCC(=O)Nc4ccc(C)c(Cl)c4)ccc3n2)cc1	·	-30%	?	·
COCCCNC(=O)N1CCN(c2nnc(C)c3c(C)n(-c4ccc(Cl)cc4)nc23)CC1	·	2%	-1%	·
COc1cc(NC(=O)c2cc3c(s2)-c2ccccc2OC3)cc(OC)c1OC	·	13µM*	?	·
Oc1c(Cl)cc(Cl)c2cccnc12	-20%	?	3.2µM*	?
CCOC(=O)c1sc(=S)n(-c2ccc3c(c2)OCO3)c1N	7.9µM*	14%	2%	-2%
O=C(NC1CCCCC1)c1sc(=S)n2c1[nH]c(=O)c1ccccc12	13µM*	3%	4%	-20%
COc1ccc(-c2nc(CNC(=O)Nc3ccccc3)c(C)o2)cc1	·	3%	-1%	·
COc1ccc(C(=O)Cc2ccc(F)cc2)c(OC)c1	-13%	·	·	-2%
CCCCNC(=O)CCC(=O)NNc1nc2ccccc2c2nc(-c3ccccc3)nn12	-7%	-2%	13µM*	2%
Cc1ccsc1C(=O)Nc1ccc2c(c1)OCCO2	32µM*	·	14µM*	0%
Cc1ccc(C)c(N2CCN(C(=O)c3cc(S(=O)(=O)N4CCCCCC4)cn3C)CC2)c1	·	14%	-6%	·
Cc1cccc(NC(=O)c2ccc(Cn3nc(N4CCN(c5ccccc5)CC4)ccc3=O)o2)c1C	·	19%	-11%	·
SMILES	HPGD block	p53ts 32C tox	p53ts 39C kill	ALOX12 inhib
Cc1cc(C)nc(SCc2nnc(SCC#N)n2-c2cccc(Cl)c2)n1	16µM*	6%	14%	-1%
O=C1N=C(N2CCN(c3ccccc3)CC2)S/C1=C/c1cccs1	16µM*	·	-15%	-9%
Cc1cc(N2CCN(C/C=C/c3ccccc3)CC2)n2ncnc2n1	28µM*	-1%	-13%	3%
Cc1ccc(SCCNC(=O)c2cccc([N+](=O)[O-])c2C)cc1	25µM*	·	·	-7%
NCCNC(=S)S	3.5µM*	-7%[9.22 µM]	6%[9.22 µM]	-4%[11.4 µM]
COc1cccc(C(=O)NC(=S)Nc2ccc(N3CCCC3)cc2)c1	-22%	·	·	16µM*
Cn1cccc1CC(=O)NNC(=S)Nc1ccccc1Cl	11µM*	·	·	-6%
